A short description of assay [1]: compound effects on lung adenocarcinoma cell viability – A549, calcein-AM fluorescence, 48 h, basal, profiling panel (AID 1162). The note with it: higher = more signal.
A short description of assay [2]: compound effects on differentiated 3T3-L1 adipocyte viability – cell-based, 3T3-L1 adipocytes, calcein-AM fluorescence, 48 h, basal, profiling panel (AID 1163). The note with it: 3T3-L1 adipocytes viability, higher = more signal.
The nature of assay [3]: compound effects on hepatocellular carcinoma cell viability – HepG2, calcein-AM fluorescence, 48 h, basal, profiling panel (AID 1164). The note with it: higher = more signal.
Assay [4] can be described thus: compound effects on multiple myeloma cell viability – MM1S, calcein-AM fluorescence, 48 h, basal, profiling panel (AID 1165).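 Further: viability of MM1S multiple myeloma cells under basal unstimulated conditions.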 To be noted: higher = more signal.
The nature of assay [5]: calcein-AM signal in unstimulated myeloma cells – cell-based, calcein-AM fluorescence, 48 h, PK04 Diversity Set, profiling panel (AID 1166).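 Further: cells grown under basal conditions without added stimulus.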 The note with it: RPMI8226 myeloma viability, higher = more signal.
The nature of assay [6]: JC-1 mitochondrial signal, unstimulated HepG2 cells – cell-based, JC-1 fluorescence, 24 h, 100 nL compound, profiling panel (AID 1167). The note with it: HepG2 mitochondrial potential, higher = more signal.
Assay [7] in a line: JC-1 mitochondrial signal, unstimulated adipocytes – cell-based, JC-1 fluorescence, 3T3-L1 adipocytes, 24 h, 100 nL compound, profiling panel (AID 1168). To be noted: JC-1 mitochondrial fluorescence, higher = more signal, called active from +8 up or from −8 down.
Assay [8] in a line: JC-1 mitochondrial signal, unstimulated myeloma cells – cell-based, JC-1 fluorescence, RPMI8226, 24 h, 100 nL compound, profiling panel (AID 1169). The note with it: JC-1 mitochondrial potential fluorescence, higher = more signal.
Assay [9] is described as follows: JC-1 mitochondrial signal, unstimulated MM1S myeloma – cell-based, JC-1 fluorescence, 24 h, 100 nL compound, profiling panel (AID 1170). To be noted: MM1S mitochondrial potential, higher = more signal.
Assay [10] can be described thus: resazurin metabolic signal in A549 cells – cell-based, resazurin fluorescence, 24 h, PK04 Diversity Set, profiling panel (AID 1171). To be noted: A549 viability, higher = more signal, called active from +8 up or from −8 down. On the technique in general: The colour change of resazurin is a common sign of viable cells or microbes.

SMILES strings stand for the structures. The source made the active and inactive calls.

Here are results for 16 molecules from PubChem BioAssay.
Further: test concentration not given here.

For `O=C1OCCC/C=C\[C@H]2OC34C=CCN(Cn5nnc6ccccc65)C(=O)[C@H]3N(CCO)C(=O)[C@@H]4C12` (stereo not given in full), the z-score is 0.499 in assay [1]; 1.02 in [2]; -0.822 in [3]; 0.971 in [4]; -0.117 in assay [5]; 0.31 in [6]. The z-score in [7] was 0.192 (inactive); in assay [8] it was 0.656; in [9] it was -0.345; in assay [10], -0.66 (inactive).
Take `C#CCN(CC=C(C)C)[C@H](CO)c1ccccc1`: the z-score in [1] is -0.589; in assay [2], 1.37; in assay [3] it was -0.7; in [4], 0.0539; in [5], -1.2; in [6], -1.16. Besides, the z-score is 0.27 (inactive) in assay [7], -0.383 in [8], 0.471 in [9] and -0.665 (inactive) in assay [10].
In the case of `COC(=O)[C@@]1(Cc2ccc(OC)cc2)[C@H]2c3cc(C(=O)N4CCCC4)n(Cc4ccc(OC)c(OC)c4)c3C[C@H]2CN1C(=O)c1ccccc1`, the z-score is -0.25 in [1]; 0.525 in assay [2]; -1.05 in [3]; -0.128 in [4]; -0.808 in [5]; 4 in assay [6]. The z-score in assay [7] is 0.0331 (inactive); in assay [8] it was -0.16; in assay [9] it was -0.602; in [10], 1.21 (inactive).
With `N#Cc1ccc(NN2C(C(O)c3c(F)cccc3Cl)C=CC3C(=O)N(c4ccccc4)C(=O)C32)cc1` (stereo not given), the z-score in assay [1] was 0.212; in assay [2], -0.684; in [3] it was 0.0972; in assay [4], -0.0928; in [5] it was -0.91; in assay [6], -1.41. Moreover, the z-score in [7] was -1.82 (inactive); in assay [8], -0.275; in [9], -0.0893; in [10] it was -0.0273 (inactive).
For the molecule `COc1ccc([Si](C)(C)[C@H]2[C@H](CC(=O)N3CCC[C@H]3CO)O[C@@]3(C(=O)N(Cc4cccc(N5C(=O)c6cccc7cccc5c67)c4)c4ccccc43)[C@@H]2C)cc1`, the z-score in assay [1] was -0.577; in [2], 0.453; in assay [3], -0.507; in assay [4] it was -1.99; in [5], -3.99; in assay [6], 1.12. The z-score was -0.69 (inactive) in assay [7], -1.12 in [8], -0.388 in [9] and -0.892 (inactive) in assay [10].
`CC1CC/C=C\[C@H]2OC34C=CCN(Cn5nnc6ccccc65)C(=O)[C@H]3N(C(CO)C(C)C)C(=O)[C@@H]4C2C(=O)O1` (stereo not given in full): the z-score in [1] was 0.101; in assay [2], 0.0716; in assay [3], 0.0778; in [4] it was 0.654; in [5] it was -0.872; in assay [6], -0.388. In addition, the z-score in assay [7] is -0.573 (inactive); in assay [8], -0.637; in [9], -0.454; in [10], 0.238 (inactive).
As for `C=C(COC)/C(=C/C[C@@H](OC(C)=O)c1ccc(OCCO)cc1)c1cc(C(=O)OC)ccc1OC`, the z-score in assay [1] was -0.534; in assay [2] it was -0.0502; in assay [3] it was -0.0182; in assay [4], -1.25; in [5] it was -0.648; in [6], 0.592. Also, the z-score in assay [7] was -0.512 (inactive); in assay [8], -0.729; in [9] it was -0.723; in assay [10], 0.916 (inactive).
In the case of `CC(C)(C)OC(=O)CC[C@@]1(C(=O)NCCN2CCOCC2)N=C(c2ccc(OCCCO)cc2)O[C@@H]1c1ccccc1N=[N+]=[N-]`, the z-score in assay [1] was 1.2; in assay [2] it was 0.698; in [3], 1.33; in assay [4] it was -0.849; in assay [5], -0.187; in assay [6], 0.749. Also, the z-score in [7] was 1.66 (inactive); in assay [8] it was -0.993; in [9], -0.339; in assay [10] it was -0.492 (inactive).
Take `[N-]=[N+]=Nc1ccccc1C[C@]1(C(N)=O)N=C(c2ccc(OCCCO)cc2)O[C@H]1c1ccccc1`: the z-score in assay [1] was 0.0914; in [2], 0.124; in [3], -0.0857; in [4], -1.9; in assay [5], -0.495; in assay [6] it was -0.543. Also, the z-score in assay [7] is -0.387 (inactive); in assay [8], -0.265; in assay [9] it was -0.0874; in [10] it was 0.453 (inactive).
As for `O=C1O[C@H](c2ccccc2)[C@H](c2ccccc2)N2[C@H]1[C@@H](C(=O)O)[C@]1(C(=O)Nc3ccc(C#CCCO)cc31)[C@H]2c1ccc(O)cc1`, the z-score in assay [1] was 1.46; in assay [2], 0.339; in assay [3] it was -0.215; in [4], 0.536; in [5], 0.858; in [6] it was -0.308. The z-score in assay [7] was -0.395 (inactive); in assay [8], -0.896; in assay [9], -0.565; in assay [10], 1.52 (inactive).
Turning to `Cc1ccc(S[C@]2(C(=O)NC3CC3)CC(=O)N(C3Cc4ccccc4C3)[C@@H]2c2ccc(CO)cc2)cc1`, the z-score is 3.2 in assay [1]; 0.785 in assay [2]; 1.51 in assay [3]; 0.498 in assay [4]; 0.244 in assay [5]; 2.78 in assay [6]. Besides, the z-score was 0.569 (inactive) in assay [7], 0.763 in assay [8], -0.0488 in assay [9] and -1.23 (inactive) in assay [10].
On to `Cc1ccc(C(C)CC(O)C2C=CC3C(=O)N(C)C(=O)C3N2NC(=O)OC(C)(C)C)o1` (stereo not given), for which the z-score in assay [1] is 0.987; in assay [2], -0.515; in assay [3], 0.917; in [4], -0.193; in assay [5], -0.883; in assay [6], -0.768. For the same molecule, the z-score in assay [7] is -0.632 (inactive); in [8], -0.876; in assay [9] it was -0.357; in assay [10] it was 0.543 (inactive).
For `[N-]=[N+]=NCc1ccccc1C[C@]1(C(=O)NCC(O)CO)N=C(c2ccc(OCCCO)cc2)O[C@H]1c1ccccc1` (stereo not given in full), the z-score in [1] was -0.691; in [2], 0.0311; in assay [3], -1.25; in assay [4], -2.42; in [5], -1.81; in assay [6], -1.31. Further, the z-score in assay [7] is -0.142 (inactive); in [8] it was -0.547; in assay [9], -0.727; in assay [10], -0.246 (inactive).
Turning to `CCOC(=O)C[C@H]1[C@H](OC(=O)Cc2ccc3c(c2)OCO3)[C@@H](NC(=O)c2ccc(-c3ccccc3)cc2)c2cc(OCCCO)ccc2N1C(=O)c1ccc2ccccc2n1`, the z-score in assay [1] was 1.8; in assay [2] it was 2.75; in assay [3] it was 1.65; in assay [4] it was 0.218; in assay [5], -0.472; in assay [6], 2.72. Also, the z-score in assay [7] is 0.61 (inactive); in [8], -0.233; in assay [9], -0.903; in assay [10], 0.562 (inactive).
As for `COC(=O)[C@@]1(Cc2ccccc2)[C@H]2c3cc(C(=O)N4CCCC4)n(CC4CC4)c3C[C@H]2CN1C(=O)c1ccccc1`, the z-score is -1.46 in [1]; 0.643 in [2]; -0.303 in assay [3]; -0.39 in assay [4]; -2.15 in [5]; 1.51 in assay [6]. The z-score in assay [7] is -1.77 (inactive); in assay [8] it was -0.516; in assay [9], -0.569; in [10], -1.51 (inactive).
`CCCCc1cn(C[C@H](Cc2ccccc2)NC(=O)N[C@H](CO)CCc2oc(C(C)=O)c(C(=O)OC)c2C(=O)OC)nn1`: the z-score is -0.601 in [1]; 0.813 in [2]; 0.132 in [3]; 0.787 in [4]; -1.22 in assay [5]; 0.173 in assay [6]. Further, the z-score is 0.273 (inactive) in assay [7], 0.24 in assay [8], 1 in assay [9] and -0.571 (inactive) in assay [10].
